A selection follows.
aSyn UTR act – Activators working through SNCA 5'UTR binding (MLPCN); alpha-synuclein 5'UTR reporter, activators screen; activity score, % (tested at 7.5 µM), hits read low; 300,000 tested, 7.1% active; AID 1814; in the data active = activity score below about -60%
Starred values were filed as active, the others as inactive.

SMILES	aSyn UTR act
S=C(Nc1cccnc1)Nc1cccc2cnccc12	66
CCCOc1ccc(C(=O)Nc2cccnc2)cc1	-181*
Cc1ccccc1/C=N/Nc1nc2ccccc2c(=O)n1O	-129*
O=C1CC(c2ccccc2F)c2cc3c(cc2N1)CCC3 (stereo unspecified)	65
Cc1ccc(O)c(CNc2ccccn2)c1	-67*
Cc1ccccc1S(=O)(=O)Nc1nc2ccccc2nc1N1CCc2ccccc2C1	-108*
CN=c1scc(-c2ccccc2F)n1/N=C/c1ccc[nH]1	83
Cc1cc(C)cc(NC(=O)Nc2ccc(N3CCCCC3)cc2)c1	-153*
COC(=O)C1C(=O)c2c([nH]c(C(=O)OCC3CCCO3)c2C)CC1C (stereo unspecified)	-113*
COc1ccc(OCC(=O)Nc2ccccc2O)cc1	-160*
CC(=O)C1C(=O)c2c(cccc2[N+](=O)[O-])C1=Nc1ccccc1C (stereo unspecified)	-73*
O=C(c1cc2ccccc2oc1=O)N(Cc1ccc(F)cc1)C1CCS(=O)(=O)C1 (stereo unspecified)	-121*
CSc1nc(Cl)cc(Nc2ccc(O)cc2)n1	-79*
CC(C)=CC(=O)OCc1cc([N+](=O)[O-])cc2c1OCOC2	-110*
Fc1ccc(C[n+]2csc3ccccc32)cc1	-109*
CN(C)Cc1c(-c2ccc(Cl)cc2)nc2ccccn12	-151*
CCc1nonc1NC(=O)c1oc2ccccc2c1C	-75*
CN(C)/C=C1\C(=O)N(c2ccc(Cl)c(Cl)c2)CS1(=O)=O	-81*
COc1cc(NC(=O)c2c(OC)cccc2OC)ccc1NC(=O)c1cc2ccccc2o1	-205*
Cc1ccc(NC(=O)c2cccs2)cc1	-145*
Cc1cnc(NC(=O)c2cc3c(s2)CCCC3)s1	65
S=C1NC(c2ccccc2)=NCN1c1ccc(Cl)cc1	-84*
CC(=O)N1N=C(c2ccc(C)o2)CC1c1ccc(Br)cc1 (stereo unspecified)	-199*
Cc1cc(C)n2c(Br)c(CSc3nc4ccccc4o3)nc2n1	-87*
CCOC(=O)c1sc(NC(=O)C2CCC2)cc1C	-110*
SMILES	aSyn UTR act
O=C(Cc1cccs1)NCc1cccc(Br)c1	-112*
CCCOC(=O)c1ccc(NC(=O)/C=C/c2cccs2)cc1	-209*
CC(C)c1ccc(OCc2nc(-c3ccccn3)no2)c(Br)c1	-67*
Cc1ccc(-c2nc3ccccc3s2)cc1S(=O)(=O)N1CCCC1	-63*
O=C(Nc1nc(-c2ccccn2)cs1)c1ccc(Cl)s1	68
O=C(Nc1ccc(Br)cc1)c1ccco1	-154*
C/C(=N\Nc1ncc(Cl)cc1Cl)c1ccc(OC(F)F)cc1	-62*
O=C(CN1CCOCC1)Nc1ccc(-c2nc3ccccc3[nH]2)cc1	-111*
Cc1nc2sc(C(=O)c3ccccc3)c(N)c2c(C)c1C	-68*
Cc1cccc(NC(=S)NNC(=O)c2csc(C)c2)c1	-77*
CCOc1ccc(Nc2nc(N)c3ccccc3n2)cc1	102
COc1cc(-c2ccc(NC(=O)NC3CC3)c(OC)c2)ccc1NC(=O)NC1CC1	-99*
Cc1ccc(C(=O)NC(=S)Nc2ccc(-c3cc4ccccc4oc3=O)cc2)c(C)c1	88
Cc1ccc(C(=O)Nc2ccc(N3CCN(C)CC3)cc2)cc1	-88*
c1coc(C2Nc3ccccc3-c3nc4ccccc4n32)c1 (stereo unspecified)	-93*
O=C(Nc1ccc(NC(=O)c2ccco2)nc1)c1cccnc1	-75*
CC(C)(C)C(=O)NC(=S)NNC(=O)c1sc2ccccc2c1Cl	89
Cc1cc(C)c2c(N)c(C(=O)Nc3ccc(C)c(C)c3)sc2n1	-63*
COc1cc(CNCCO)ccc1OCC(=O)Nc1ccc(Br)cc1	-69*
Nc1nccc(-c2ccc(-n3cnc4ccccc43)cc2)n1	-63*
Cc1c(C(=O)Nc2ccccc2[N+](=O)[O-])csc1-c1ccccc1	-142*
CCn1cnc2cc(NCc3ccc(OC)cc3)ccc21	-101*
Fc1ccc(-c2csc(N3CCC(c4ccccc4)C3)n2)cc1 (stereo unspecified)	-199*
O=C(/C=C/c1cccs1)NCc1ccccc1	-110*
NC(=O)c1ccsc1NC(=O)c1ccc(S(=O)(=O)N2CCCCC2)cc1	-96*
SMILES	aSyn UTR act
O=C(/C=C/c1ccc(O)c(O)c1)OCCc1ccccc1	-131*
CCOc1ccc2nc(NC(=O)Nc3cccs3)sc2c1	-103*
CC(C)Sc1ccc(C(=O)Nc2ccc(F)cc2F)cn1	-140*
COc1ccc(-c2coc3cc(O)ccc3c2=O)cc1	-134*
c1coc(CNc2nc(-c3ccncc3)cs2)c1	-92*
CC(=O)N1N=C(c2ccc(C)cc2)OC1c1cccnc1 (stereo unspecified)	-75*
N/C(=N\OC(=O)c1cccs1)c1cccc([N+](=O)[O-])c1	-130*
COc1ccc(-c2csc(-c3ccccc3)n2)c(OC)c1	-202*
CC(/C=N/NC(=O)c1nnn(-c2nonc2N)c1C(C)C)=C\c1ccccc1	-81*
O=C(N/N=C/c1ccc(Br)s1)c1c[nH]c2ccccc12	-152*
CC(C)Cn1c(/C=N/Nc2nc3ccccc3[nH]2)nc2ccccc21	-337*
Nc1ccccc1-c1nnc(SCc2ccccc2Cl)[nH]c1=O	-69*
CC(C)=CC(=O)Nc1ccc(Br)cc1	-191*
CCC(=O)NC(c1cccs1)c1ccc2cccnc2c1O (stereo unspecified)	80
CC(=O)Nc1ccc(SCC(=O)c2cc(C)n(Cc3cccs3)c2C)cc1	68
Cc1ccc(-c2csc3nc(C)n(N)c(=O)c23)o1	-130*
Cc1ccc(C(=O)NNc2cc(N3CCCC3)nc(N3CCCC3)n2)cc1	74
O=C(O)C1CC(=O)N(c2ccc(OCc3ccccc3)cc2)C1 (stereo unspecified)	-66*
O=C(NC(=S)N1CCOCC1)c1cc2ccccc2o1	-74*
S=C1NC2=C(CCCC2=C2SCCS2)C(c2ccccc2)N1 (stereo unspecified)	-324*
Cc1cc(C)n2nc(-c3ccc(Br)cc3)cc2n1	-122*
COc1ccc(C2=CC(c3sccc3C)n3nnnc3N2)cc1 (stereo unspecified)	-130*
CC(C)c1cc2cc3ccc(=O)oc3cc2o1	-96*
Cn1cc(/C=N/n2cnc3scc(-c4ccccc4)c3c2=O)c2ccccc21	66
Cc1nc(Nc2cnc(/C=C/c3cc(C(=O)Nc4cccc(C(F)(F)F)c4)ccc3C)cn2)cc(N2CCNCC2)n1	81
SMILES	aSyn UTR act
Cc1ccc(-c2nnc(NC(=O)c3ccc([N+](=O)[O-])o3)o2)c(C)c1	-64*
O=C(Nc1nc(-c2nc3ccccc3s2)cs1)c1ccc(S(=O)(=O)N2CCOCC2)cc1	-75*
CCOC(=O)CSc1nc(-c2ccc3c(c2)OCO3)ccc1C#N	-113*
Cc1ccc(C2=NN3C(C(=O)c4ccccc4)Oc4ccccc4C3C2)cc1 (stereo unspecified)	-146*
CC1CCC(NC(=O)c2ccc(NC(=O)CC3SC(N4CCCC4)=NC3=O)cc2)CC1 (stereo unspecified)	-129*
CS(=O)(=O)Nc1ccc(C(=O)NCCc2ccccc2)cc1	-125*
N/C(=N\OC(=O)Cc1cccs1)c1ccccc1	-214*
O=C1Nc2cc(Cl)c(Cl)cc2N(O)N1c1ccc(Cl)cc1	-149*
CCOC(=O)C1(Cc2cccc(Cl)c2)CCCN(C(=O)c2ccnn2C)C1 (stereo unspecified)	-85*
O=C(COc1ccccc1N1C(=O)c2ccccc2C1=O)c1ccc(Cl)cc1	-87*
Cc1cc(N2CCN(C)CC2)nc2ccc(NC(=S)N3CCCCC3)cc12	-85*
C=CCn1cccc(C(=O)Nc2ccc(C)c(Cl)c2)c1=O	-140*
CSc1ccc2c(c1)C(N1CCN(C)CC1)Cc1ccc(F)cc1S2 (stereo unspecified)	57

Compound activity (PubChem)
